# ELG1 repair inh: inhibitors of ELG1-dependent DNA repair in HEK293T cells. Potency, µM (series often up to 46.1 µM), without a hit: top-dose activity change, negative = inhibition, most hits filed as inhibitors. 2.3% of 330,000 active. HEK293T ELG1-luciferase reporter, luminescence, 16 h; DNA damage induced by 5-fluorouridine; note: potency is the fitted concentration of half-maximal effect; nearly all actives have a fitted effect of over 55% in size
#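 DMSO vehicle served as the neutral condition. Each well held 2,000 cells given 5-fluorouridine plus compound; after 16 hr at 37 °C/5% CO2, ONE-Glo was added and luciferase measured 30 min later.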
# IL1B secr inh: blocks inflammasome-driven IL-1 beta release; THP-1 LPS/ATP IL-1B secretion, AlphaLISA, 16 h; stronger effect = lower value; activity change, % at 57.5 µM; 4.7% of 360,000 active; in the data active = activity change below about -50%; inconclusive = mostly about -30% to -49%
#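 THP-1 cells pretreated 1 hr with compounds (up to 57.5 uM final), then stimulated with LPS (250 ng/mL final) plus ATP (1.25 mM final); secreted IL-1B measured by AlphaLISA after 16 hr, decreased signal indicating inhibition.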
# HT1080-NT tox: kills 2HG-producing HT-1080-NT fibrosarcoma cells. 1.6% of 360,000 active. Potency, µM (highest dose often 46.1 µM), without a hit: at the highest dose activity, negative = less viability, usual class: cytotoxic. HT-1080-NT fibrosarcoma viability, CellTiter-Glo ATP luminescence, 48 h;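 note: NT is the 2HG producing partner of a matched IDH1 knockdown line; potency is the fitted concentration of half-maximal effect; 0% = DMSO-treated cells and -100% = media-only wells without cells; nearly all actives have a fitted effect of over 55% in size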
#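 Compounds were tested in concentration-response format on HT-1080-NT cells for 48 hours at 37 degrees C. Cell viability came from CellTiter-Glo luminescence; curves were classified by r2, response magnitude and activity.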
# TDP1 cell CPT: DT40-hTDP1 cell growth loss with CPT; chicken DT40 Tdp1-/-;hTDP1 cells + 20 nM CPT, ATP luminescence, 48 h; 12% of 420,000 active; Potency, µM (doses to about 46.2 µM), for the others: top-dose activity change, negative = growth inhibition, actives largely listed as inhibitors; note: potency is the fitted concentration of half-maximal effect; nearly all actives have a fitted effect of over 55% in size
#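 Cell growth measured by CellTiter-Glo luminescence after a minimum 48 h, 37 C compound exposure with 20 nM CPT in Tdp1-knockout DT40 cells stably expressing hTDP1, seeded 400/well; qHTS titration format.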
# TDP1 cell noCPT: qHTS for Inhibitors of human tyrosyl-DNA phosphodiesterase 1 (TDP1): qHTS in cells in absence of CPT; DT40 Tdp1-/- hTDP1 cells, no CPT, ATP luminescence, 48 h; Potency, µM (titrated, usually from 46.2 µM), for the others: at the top dose activity change, negative = growth inhibition, most hits filed as inhibitors; 15% of 420,000 active; AID 686978, 2013; note: potency is the fitted concentration of half-maximal effect; nearly all actives have a fitted effect of over 55% in size
#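 Seeded 400 DT40-hTDP1 cells/well (vehicle DMSO, no 20 nM CPT); pinned compounds; ≥48 hr at 37 °C; CellTiter-Glo luminescence as viability measure.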
# HT1080 IDH1KD tx: toxicity to HT-1080 IDH1 knockdown cells (counter line) | HT-1080 IDH1 knockdown viability, ATP luminescence, 48 h | Potency, µM (series often up to 46.1 µM), inactives show at the top dose activity, negative = toxicity, actives largely listed as cytotoxic | 2% of 360,000 active | AID 686971;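 note: potency is the fitted concentration of half-maximal effect; 0% = DMSO wells and -100% = cell-free medium wells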
#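 % activity derives from luminescence (CellTiter-Glo), normalised to DMSO and no-cell wells. HT-1080-IDH1KD cells, 750/well, had 48 h compound exposure at 37 °C.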
# Numbers without * were called inactive; u = inconclusive; x = no result shown; [ ] = remark or other dose. The list is not random: actives were taken first. Their share in the collection is about 19%. Unless noted, calls come from the whole dose curve; as a rule, active = well fitted curve in the direction sought with a large enough effect; inconclusive = small, poorly fitted or top-dose-only effect, or another doubt; inactive = no such curve, though single readings can be large; an effect the other way counts as inactive or inconclusive. Unless noted, % is set by controls: 0 for no effect and ±100 for the full control effect.
SMILES,ELG1 repair inh,IL1B secr inh,HT1080-NT tox,TDP1 cell CPT,TDP1 cell noCPT,HT1080 IDH1KD tx
Cc1cccc(NC(=O)CN(CC2CCCO2)C(=O)c2cc3ccccc3o2)c1C (stereo not drawn),-1%,-10,10%,u,u,8%
C#CCN(CC=C)C(=O)c1ccc(OC2CCN(S(=O)(=O)N(C)C)CC2)cc1,21µM*,0,u,u,u,-3%
Cc1nc2nc(C)c(CCC(=O)NC(C)c3ccc4c(c3)OCCO4)c(C)n2n1 (stereo not drawn),20%,13,22%,1%,4%,12%
COc1ccc(N2C(=NC(=O)C3CCCO3)SC3CS(=O)(=O)CC32)cc1 (stereo not drawn),8%,2,13%,-2%,3%,16%
CCOC(=O)/C(=C\c1ccccc1)C(=O)CCN1CCOCC1,x,-1,6%,1.6µM*,1.5µM*,7%
COc1cc(OC)cc(C(=O)Nc2cccc(-c3cn4ccsc4n3)c2)c1,x,x,x,13µM*,18µM*,x
COc1cccc(-c2cc3nc(NCc4ccccc4F)n(C)c(=O)c3s2)c1,x,-15,-2%,23µM*,16µM*,-11%
Cc1cc(C)c(S(=O)(=O)N2CCN(C(=O)c3cc(=O)[nH]c4ccccc34)CC2)c(C)c1,u,-13,-5%[9.24 µM],15µM*,16µM*,-4%
C=CCn1c(=O)c(CCC(=O)Nc2ccc(N3CCOCC3)cc2)nc2cc(C(F)(F)F)ccc21,u,0,-7%,u,-30%,5%
Cc1nn(Cc2ccc(C(=O)NC(C)(C)C)o2)c(C)c1Br,u,-20,-10%,23µM*,12µM*,-14%
CCOc1ccc2nc(Cl)c(C3CC(c4ccc(C)cc4)=NN3C(=O)CCC(=O)O)cc2c1 (stereo not drawn),x,x,x,3%,-17%,x
O=C(CCC(=O)N1CCN(c2ccc(O)cc2)CC1)c1cccs1,-18%,8,6%,u,23µM*,-30%
COCCOC(=O)c1c(C)n(C)c2ccc(OC(=O)c3ccccc3OC)cc12,4%,-11,-2%,-24%,16µM*,2%
CCCCCC[N+](C)(C)CCSSCC[N+](C)(C)CCCCCC,3%,-11,11%,-7%,-5%,1%
COc1ccc(-n2c(CNC(=O)c3c(-c4ccccc4)noc3C)nnc2SC)cc1,x,x,x,-13%,-8%,x
COc1ccccc1C(=O)NCC(=O)NCCC(c1ccccc1)c1ccccc1,0%,5,0%,15µM*,16µM*,-5%
CCCC1=NN(C(=O)Cc2ccc(OC)cc2)C(O)(C(F)(F)F)C1 (stereo not drawn),5%,22,-19%,u,u,3%
O=C(CBr)Nc1c2c(nn1-c1ccccc1)CSC2,22%,0,18%,-3%,-20%,14%
Oc1ccc(C[C@H]2CNC(=S)N2CC2CCCN2C[C@H](Cc2ccc(O)cc2)N2C[C@H](Cc3ccccc3)N(CCc3ccccc3)C2=S)cc1 (stereo partly drawn),x,-22,-6%,u,21µM*,-3%
O=C(OCC#CCSc1nnc(-c2cccc3ccccc23)o1)c1cnc[nH]1,-20%,x,x,x,x,x
O=C(c1ccccc1)[C@@H]1O[C@H]1c1ccc(-c2ccccc2)cc1,x,x,x,4.2µM*,4.2µM*,x
CCCn1nc(NC(=O)COC)c2cc3cccc(C)c3nc21,-4%,-20,2%,u,16µM*,0%
Cc1ccc(CS(=O)Cc2ccc(C(=O)N3CCN(c4ccccn4)CC3)o2)cc1 (stereo not drawn),-19%,2,0%,21µM*,u,3%
Cc1oc(-c2ccccc2NC(=O)C2CCCO2)nc1CNC(=O)c1[nH]c2c(C)ccc(C)c2c1C (stereo not drawn),x,x,x,5%[9.04 µM],u,x
c1ccc(CN2CCC(Nc3nc(-c4cccnc4)nc4ccccc34)CC2)cc1,3%,-91*,u,18µM*,13µM*,21µM*
SMILES,ELG1 repair inh,IL1B secr inh,HT1080-NT tox,TDP1 cell CPT,TDP1 cell noCPT,HT1080 IDH1KD tx
BrC(=C\c1ccccc1)/C=N/N1CCN(c2ccccn2)CC1,u,-85*,-3%,0.33µM*,2.6µM*,-27%
CC1=NNC(=O)/C1=C\c1cn(-c2ccccc2)nc1-c1cccs1,u,-96*,8.2µM*,2.6µM*,2.6µM*,8.2µM*
Cc1ccc(-c2c[n+](Cc3cccc(Cl)c3)c3n2CCC3)cc1,10µM*,-81*,u,0.92µM*,0.52µM*,u
CCOc1ccc(CCN2C(=O)C(=O)N([C@@H](Cc3ccc(O)cc3)CN3CCC[C@H]3CN3C(=O)C(=O)NC[C@@H]3Cc3ccc(O)cc3)C[C@@H]2Cc2ccc(O)cc2)cc1,x,-1,23%,4%,-6%,26%
O=C(Nc1cccc(Cl)c1)c1cc(-c2ccc3c(c2)OCCO3)on1,x,x,x,u,12µM*,x
Cc1c(C(N)=O)sc2ncn(CC(=O)N(C)C3CCCCC3)c(=O)c12,-4%,0,-4%,-4%,-8%,4%
CN(CCCN1CCCCC1)C(=O)c1cc(COc2ccc(F)cc2F)on1,5%,10,-5%,-8%,-5%,-5%
CC(c1ccon1)N(C)Cc1cn(C)nc1-c1cccc(Cl)c1 (stereo not drawn),-3%,26,16%,u,16µM*,-5%
O=S(=O)(Nc1nc2ccccc2nc1Cl)c1cccc(C(F)(F)F)c1,-1%,51,u,-3%,u,u
O=C(O)c1cn(-c2ccccc2)nc1-c1ccc(F)cc1,1%,15,10%,1%,6%,20%

# Screening data from PubChem.
